Records with an inconclusive call do not appear. Active and inactive are the calls of the source. Unless noted, calls follow the shape of the dose curve; as a rule, active = well fitted curve in either direction with a large enough effect (not every such curve was filed as active); inconclusive = small, poorly fitted or top-dose-only effect, or another doubt; inactive = flat fitted curve, though single readings scatter.
Legend:
[1] = target: Lysosomal acid glucosylceramidase (Homo sapiens) (UniProt P04062); test: Glucocerebrosidase-p2 (AID 348; in the data active = potency below about 10 µM; also: potency is read from the fitted curve at half-maximal effect); settings: purified GBA, blue fluorogenic substrate, 40 min
Lysosomal acid glucosylceramidase (Homo sapiens), sequence (P04062 whole entry, looked up): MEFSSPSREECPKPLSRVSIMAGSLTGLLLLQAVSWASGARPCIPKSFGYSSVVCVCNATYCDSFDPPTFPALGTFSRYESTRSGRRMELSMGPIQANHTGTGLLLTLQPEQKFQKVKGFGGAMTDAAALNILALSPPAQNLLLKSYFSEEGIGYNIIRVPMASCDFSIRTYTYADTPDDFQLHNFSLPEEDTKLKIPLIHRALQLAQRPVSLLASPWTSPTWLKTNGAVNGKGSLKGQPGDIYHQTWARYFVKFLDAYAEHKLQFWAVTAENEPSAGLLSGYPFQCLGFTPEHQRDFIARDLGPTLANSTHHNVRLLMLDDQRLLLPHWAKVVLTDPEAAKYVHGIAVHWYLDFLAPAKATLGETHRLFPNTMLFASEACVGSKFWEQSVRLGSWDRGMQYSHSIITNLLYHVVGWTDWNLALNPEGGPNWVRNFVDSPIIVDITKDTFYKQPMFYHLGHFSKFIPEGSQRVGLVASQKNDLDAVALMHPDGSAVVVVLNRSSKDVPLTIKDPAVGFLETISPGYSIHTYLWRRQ
How it was run: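 Compounds titrated from 0.6 nM upwards against 0.2 nM enzyme in pH 5.9 citric acid/KH2PO4, taurocholate, tween-20; blue fluorogenic substrate 80 uM, 40 min room temperature, stopped and read Ex 365/Em 440 for AC50.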

[2] = AP1 Signaling Pathway (AID 357); settings: ME-180 AP-1-bla reporter, EGF-induced, beta-lactamase ratio, 5 h; at 7.69 µM (top of the series) unless noted; also: % is scaled to controls: 0 for no effect and ±100 for the full control effect
How it was run: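 ME-180 cells with beta-lactamase reporter under AP-1 response element, stimulated with EC50 EGF; compounds tested in titration series, 5 h at 37 °C. CCF4 substrate added 2.5 h at room temperature; 460/530 nm emission ratio gave %activity and AC50.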

[3] = target: Cytochrome P450 1A2 (Homo sapiens) (UniProt P05177); test: p450-cyp1a2 (AID 410; calls by dose curve; also: potency is read from the fitted curve at half-maximal effect;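 as to activity change, negative = inhibition: -100% = full effect of reference inhibitor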); settings: recombinant CYP1A2, luciferin-ME demethylation, luminescence; series mostly up to 57 µM
Cytochrome P450 1A2 (Homo sapiens), sequence (P05177 whole entry, looked up): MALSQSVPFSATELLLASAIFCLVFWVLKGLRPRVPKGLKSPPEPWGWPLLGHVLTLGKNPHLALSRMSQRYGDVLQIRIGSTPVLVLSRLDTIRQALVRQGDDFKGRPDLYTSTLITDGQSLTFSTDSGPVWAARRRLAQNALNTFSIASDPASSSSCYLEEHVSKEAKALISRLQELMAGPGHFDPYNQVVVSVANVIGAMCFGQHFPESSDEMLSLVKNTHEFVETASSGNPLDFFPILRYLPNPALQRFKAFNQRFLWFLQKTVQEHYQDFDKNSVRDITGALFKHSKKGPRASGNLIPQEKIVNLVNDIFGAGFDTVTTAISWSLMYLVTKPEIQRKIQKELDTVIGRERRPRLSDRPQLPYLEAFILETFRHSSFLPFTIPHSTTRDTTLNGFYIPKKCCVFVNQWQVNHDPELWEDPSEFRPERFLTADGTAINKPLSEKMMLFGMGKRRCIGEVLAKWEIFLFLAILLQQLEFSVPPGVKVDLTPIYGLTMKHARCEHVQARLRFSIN
How it was run: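 Inhibition was calculated relative to 57 uM furafylline (full inhibition). The reaction used human CYP1A2 at 20nM with Luciferin-ME at its Km, 100uM, driven by an NADPH-regenerating system for 60 min at room temperature.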

[4] = NFAT Signaling Pathway (AID 444); settings: Jurkat NFAT-bla M1, carbachol, beta-lactamase ratio, 5 h; at 7.69 µM (top of the series) unless noted;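 also: carbachol stimulus at about its EC50 of 1 µM final; % is scaled to controls: 0 for no effect and ±100 for the full control effect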
How it was run: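 Read-out: CCF4 FRET ratio (460 nm/530 nm) after 1 h RT dye loading, used for %activity and AC50 from titration series. Cells: Jurkat NFAT-β-lactamase/M1 line, treated with compound plus 1 uM carbachol for 5 h, 37 °C.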

[5] = Stat Signaling Pathway (AID 446); settings: ME-180 SIE beta-lactamase reporter, IL-6 stimulated, 5 h; at 7.69 µM (top of the series) unless noted;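 also: ME-180 cervical cancer cells given 40 pM IL-6 alongside compound; SIE-controlled beta-lactamase reporter measured as 460/530 nm FRET emission ratio; % is scaled to controls: 0 for no effect and ±100 for the full control effect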
How it was run: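 ME-180 SIE-bla cells; overnight plating; cpd + IL-6 40 pM, 5 h, 37 C; LiveBLAzer 2.5 h RT; 460/530 nm emission ratio. Normalized to 300 pM IL-6 and 125 nM JAK inhibitor controls.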

[6] = target: Glucocorticoid receptor (Homo sapiens) (UniProt P04150); test: GR-EFC Redistribution (AID 451; calls by dose curve; also: potency is read from the fitted curve at half-maximal effect); settings: CHO-K1 GR-EFC translocation, beta-gal luminescence, 2 h
Glucocorticoid receptor (Homo sapiens), sequence (P04150 whole entry, looked up, the tested form may be a part): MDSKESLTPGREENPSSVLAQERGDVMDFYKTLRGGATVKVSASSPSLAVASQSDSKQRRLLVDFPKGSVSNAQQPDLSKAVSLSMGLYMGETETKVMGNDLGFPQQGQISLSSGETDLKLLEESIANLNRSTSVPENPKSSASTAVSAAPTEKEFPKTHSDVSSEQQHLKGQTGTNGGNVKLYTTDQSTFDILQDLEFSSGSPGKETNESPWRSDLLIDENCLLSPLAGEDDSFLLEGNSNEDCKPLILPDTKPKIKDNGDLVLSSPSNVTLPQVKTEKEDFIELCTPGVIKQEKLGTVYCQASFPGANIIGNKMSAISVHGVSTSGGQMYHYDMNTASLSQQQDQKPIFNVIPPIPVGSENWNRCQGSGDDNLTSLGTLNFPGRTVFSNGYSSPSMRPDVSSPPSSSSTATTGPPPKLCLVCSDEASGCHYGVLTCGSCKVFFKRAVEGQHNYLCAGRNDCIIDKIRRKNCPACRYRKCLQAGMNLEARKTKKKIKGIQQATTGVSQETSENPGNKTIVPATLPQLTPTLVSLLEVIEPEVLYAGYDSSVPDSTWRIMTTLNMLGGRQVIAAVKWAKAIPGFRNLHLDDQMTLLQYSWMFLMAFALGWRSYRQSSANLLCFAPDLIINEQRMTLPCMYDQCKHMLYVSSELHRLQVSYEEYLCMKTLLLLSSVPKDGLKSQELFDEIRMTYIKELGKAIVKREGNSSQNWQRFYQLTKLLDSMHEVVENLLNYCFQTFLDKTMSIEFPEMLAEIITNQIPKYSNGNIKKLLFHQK
How it was run: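 Translocation of GR-ED fusion to nuclear EA restores b-gal, read by luminescence after 1 h room-temperature detection. Engineered CHO-K1 biosensor cells, 1,000/well, exposed 2 h at 37 C to titrations up to 46 uM final.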

[7] = target: Mitogen-activated protein kinase 10 (Mus musculus) (UniProt Q61831); test: JNK3 AlphaScreen Assay (AID 530); settings: JNK3 lysate, c-Jun phosphorylation; series mostly up to 57.1 µM;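 also: kinase came from lysate of stimulated human HepG2 cells; signal reports phosphorylation of biotinylated GST-cJun 1-79 at Ser73 with 10 µM ATP; % is scaled to controls: 0 for no effect and ±100 for the full control effect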
How it was run: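 Room-temperature AlphaScreen kinase assay; pre-activated HepG2 lysate as JNK3 source, biotin-GST-cJun(1-79) substrate, 10 uM ATP, compound 15 min preincubation.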

[8] = target: 3',5'-cyclic-AMP phosphodiesterase 4B (Homo sapiens) (UniProt Q07343); test: qHTS Assay for Inhibitors of PDE-IV (AID 607; active = well fitted activation curve with a large enough effect in the main read-out, with a control signal flat, not every such curve was filed as active; also: % of control where 0% means no effect); settings: HEK293 ACTOne CNG channel cells, membrane potential fluorescence; series mostly up to 22.9 µM
3',5'-cyclic-AMP phosphodiesterase 4B (Homo sapiens), sequence (Q07343 whole entry, looked up): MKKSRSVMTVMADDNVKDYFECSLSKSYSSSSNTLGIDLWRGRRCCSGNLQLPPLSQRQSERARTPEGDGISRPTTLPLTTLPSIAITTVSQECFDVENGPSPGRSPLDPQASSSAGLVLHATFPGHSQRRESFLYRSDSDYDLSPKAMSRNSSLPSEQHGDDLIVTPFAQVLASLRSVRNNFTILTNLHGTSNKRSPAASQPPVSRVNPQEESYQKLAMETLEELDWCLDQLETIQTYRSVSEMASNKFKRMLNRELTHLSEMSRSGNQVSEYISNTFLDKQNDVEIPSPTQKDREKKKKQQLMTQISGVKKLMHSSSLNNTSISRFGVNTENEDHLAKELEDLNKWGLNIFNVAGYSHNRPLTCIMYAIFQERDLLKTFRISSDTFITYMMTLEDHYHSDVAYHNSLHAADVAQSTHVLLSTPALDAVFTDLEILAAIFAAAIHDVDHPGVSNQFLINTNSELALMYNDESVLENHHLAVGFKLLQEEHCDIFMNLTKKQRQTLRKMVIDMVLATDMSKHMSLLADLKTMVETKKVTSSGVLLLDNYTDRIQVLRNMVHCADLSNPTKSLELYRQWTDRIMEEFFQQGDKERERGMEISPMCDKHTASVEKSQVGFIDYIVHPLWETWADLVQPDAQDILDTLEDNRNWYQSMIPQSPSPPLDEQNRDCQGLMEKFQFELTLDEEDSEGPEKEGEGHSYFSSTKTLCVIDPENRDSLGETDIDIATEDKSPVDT
How it was run: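 ACTOne HEK293 cells carry a modified cAMP-gated CNG channel and express endogenous PDE4; plated 1000 cells/well, compounds up to 22.9 uM final. Membrane-potential dye fluorescence (ex 535/em 590) was read; parental cells received 10 uM forskolin + 100 uM RO 20-1724.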

[9] = qHTS Assay for Lipid Storage Modulators (AID 1519; calls by dose curve); settings: Drosophila S3 cells, BODIPY lipid droplet/cell ratio, laser cytometry, cells loaded with oleic acid; for activity change, negative = inhibition: at 57.5 µM (top of the series)
How it was run: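 Cells seeded at 5,000 per well were treated with compounds over a concentration series and loaded with oleic acid (400 uM, as added). Lipid droplet fluorescence (488 nm excitation, 500-530 nm channel) was read by laser-scanning cytometry and normalized to 20 uM Triacsin C.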

[10] = Primary qHTS for small molecule stabilizers of the endoplasmic reticulum resident proteome: Secreted ER Calcium Modulated Protein (SERCaMP) assay (AID 1508630; active = well fitted curve in the direction sought with a large enough effect; an effect the other way counts as inactive or inconclusive; also: % is scaled to controls: 0 for no effect and ±100 for the full control effect); settings: SH-SY5Y GLuc-SERCaMP (Gaussia luciferase released on ER calcium loss) secretion, thapsigargin, luminescence; series mostly up to 38.4 µM
How it was run: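 GLuc-SERCaMP-expressing SH-SY5Y cells, pretreated 16 h with compound, are challenged with thapsigargin to empty ER calcium stores; after 4 h, coelenterazine is added directly to the medium and luminescence is imaged.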

[11] = target: Cytochrome P450 2C9 (Homo sapiens) (UniProt P11712); test: qHTS Assay for Inhibitors and Substrates of Cytochrome P450 2C9 (AID 883; active = well fitted curve in the direction sought with a large enough effect; an effect the other way counts as inactive or inconclusive; also: nearly all actives have a fitted effect of over 60% in size; also: potency is read from the fitted curve at half-maximal effect); settings: recombinant CYP2C9, luciferin-H luminescence, 60 min; series mostly up to 57.1 µM
Cytochrome P450 2C9 (Homo sapiens), sequence (P11712 whole entry, looked up): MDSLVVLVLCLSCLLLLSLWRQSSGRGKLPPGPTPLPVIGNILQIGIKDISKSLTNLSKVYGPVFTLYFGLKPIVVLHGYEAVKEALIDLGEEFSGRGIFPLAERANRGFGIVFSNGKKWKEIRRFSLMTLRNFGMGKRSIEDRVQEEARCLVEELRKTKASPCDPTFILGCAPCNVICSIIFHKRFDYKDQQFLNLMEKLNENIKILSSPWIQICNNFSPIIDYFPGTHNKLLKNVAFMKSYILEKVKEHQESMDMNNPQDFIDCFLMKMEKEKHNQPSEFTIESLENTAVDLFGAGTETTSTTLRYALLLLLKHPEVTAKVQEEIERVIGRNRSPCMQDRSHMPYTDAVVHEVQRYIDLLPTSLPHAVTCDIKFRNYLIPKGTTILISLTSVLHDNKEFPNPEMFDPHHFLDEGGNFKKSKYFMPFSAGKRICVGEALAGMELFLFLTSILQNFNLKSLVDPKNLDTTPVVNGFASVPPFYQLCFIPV
How it was run: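 Luminescent read-out of deoxyluciferin hydroxylation, normalized to 57uM sulphaphenazole (AC100). Reaction: 10nM enzyme, 100uM Luciferin-H (equal to KM), 25mM KPO4, 10 min compound preincubation, then 60 min with NADPH regeneration, both at 37C.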

[12] = target: Cytochrome P450 3A4 (Homo sapiens) (UniProt P08684); test: qHTS Assay for Inhibitors and Substrates of Cytochrome P450 3A4 (AID 884; active = well fitted curve in the direction sought with a large enough effect; an effect the other way counts as inactive or inconclusive; also: % is scaled to controls: 0 for no effect and ±100 for the full control effect; nearly all actives have a fitted effect of over 50% in size); settings: recombinant CYP3A4, Luciferin-PPXE luminescence; series mostly up to 57.1 µM
Cytochrome P450 3A4 (Homo sapiens), sequence (P08684 whole entry, looked up): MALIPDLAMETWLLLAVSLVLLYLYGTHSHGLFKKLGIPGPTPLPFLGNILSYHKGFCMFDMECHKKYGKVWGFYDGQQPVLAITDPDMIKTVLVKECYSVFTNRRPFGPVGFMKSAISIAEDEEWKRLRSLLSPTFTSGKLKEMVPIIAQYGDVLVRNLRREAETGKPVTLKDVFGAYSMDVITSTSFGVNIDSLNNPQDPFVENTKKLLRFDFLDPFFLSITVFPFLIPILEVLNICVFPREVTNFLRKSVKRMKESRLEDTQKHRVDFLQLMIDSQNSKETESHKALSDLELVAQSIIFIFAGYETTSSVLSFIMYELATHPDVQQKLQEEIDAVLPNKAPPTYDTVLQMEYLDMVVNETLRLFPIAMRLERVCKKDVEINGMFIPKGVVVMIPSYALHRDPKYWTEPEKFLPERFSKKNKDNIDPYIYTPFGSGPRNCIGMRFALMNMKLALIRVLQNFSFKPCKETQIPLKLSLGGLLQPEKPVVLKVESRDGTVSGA
How it was run: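 20 nM human CYP3A4 with 25 uM Luciferin-PPXE (at KM) in 200 mM KPO4, preincubated 10 min with compound; NADPH regeneration started a 60 min RT reaction. Luciferin detected by luminescence, normalized to 57 uM ketoconazole as full inhibition.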

[13] = target: Cytochrome P450 3A4 (Homo sapiens) (UniProt P08684); test: qHTS Assay for Activators of Cytochrome P450 3A4 (AID 885; active = well fitted curve in the direction sought with a large enough effect; an effect the other way counts as inactive or inconclusive; also: potency is read from the fitted curve at half-maximal effect; nearly all actives have a fitted effect of over 65% in size); settings: recombinant CYP3A4, Luciferin-PPXE luminescence, 60 min; series mostly up to 57.1 µM
How it was run: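 20nM CYP3A4 + 25uM Luciferin-PPXE (=KM), 200mM KPO4; cpd 10 min RT; NADPH regen, 60 min RT; stop w/ detection buffer, 20 min; luminescence. Normalized to 57 uM ketoconazole.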

[14] = measured here: cell count channel max response
[15] = measured here: lipid channel max response

O=C(Nc1ccccc1)N1CCC2(CC1)CCN(C(=O)c1csnn1)CC2
inactive: Potency [1] > 11.4 µM | activity change, negative = inhibition [2] -1.74% | Potency [3] | activity change, negative = inhibition [4] 11.2% | activity, negative = inhibition [5] -9.72% | Potency [6] > 46 µM | outcome [7] | Potency [8] | activity change, negative = inhibition [9] 4.48% | Potency [10]
23.2%: max response [9, 15]
16.6%: max response [9, 14]

CC(=O)N1CCC2(CC1)CN(c1ccncc1)C2
11.6%: max response [9, 14]
16.2%: max response [9, 15]
inactive: Potency [1] > 11.4 µM | activity change, negative = inhibition [2] -4.3% | Potency [3] | activity change, negative = inhibition [4] 0.609% | activity, negative = inhibition [5] 0.403% | Potency [6] > 46 µM | outcome [7] | Potency [8] | Potency [11] | activity change, negative = inhibition [9] 2.66% | Potency [10]

O=C(c1cc(C(F)(F)F)cc(C(F)(F)F)c1)N1CCC2(CC1)CN(c1ccccc1)C2
active: Potency [13] 3.98 µM
5.35%: max response [9, 14]
-1.3%: max response [9, 15]
inactive: Potency [1] > 11.4 µM | activity change, negative = inhibition [2] 29.9% | Potency [3] | activity change, negative = inhibition [4] -25.4% | activity, negative = inhibition [5] 2.58% | Potency [6] > 46 µM | outcome [7] | Potency [8] | Potency [12] | activity change, negative = inhibition [9] -8.64% | Potency [10]

O=S(=O)(c1ccccc1)N1CCC2(CCN(C(c3ccccc3)c3ccccc3)CC2)CC1
22.7%: max response [9, 15]
11.2%: max response [9, 14]
active: Potency [11] 0.501 µM | Potency [13] 12.6 µM
inactive: Potency [1] > 11.4 µM | activity change, negative = inhibition [2] -13.4% | Potency [3] | activity change, negative = inhibition [4] -19.9% | activity, negative = inhibition [5] -5.59% | Potency [6] > 46 µM | outcome [7] | Potency [8] | Potency [12] | activity change, negative = inhibition [9] 6.93% | Potency [10]

COC(=O)N1CCC2(CC1)CN(c1cccc(-c3ccccc3)c1)C2
29.4%: max response [9, 15]
23.2%: max response [9, 14]
inactive: Potency [1] > 11.4 µM | activity change, negative = inhibition [2] -12.5% | Potency [3] | activity change, negative = inhibition [4] -3.27% | activity, negative = inhibition [5] 4.85% | Potency [6] > 46 µM | outcome [7] | Potency [8] | activity change, negative = inhibition [9] 4.36% | Potency [10]

O=C(c1csnn1)N1CCC2(CC1)CN(Cc1cc(C(F)(F)F)cc(C(F)(F)F)c1)C2
5.85%: max response [9, 15]
inactive: Potency [1] > 11.4 µM | activity change, negative = inhibition [2] 15.8% | Potency [3] | activity change, negative = inhibition [4] -21.8% | activity, negative = inhibition [5] 3.59% | Potency [6] > 46 µM | outcome [7] | Potency [8] | activity change, negative = inhibition [9] -4.63% | Potency [10]
8.43%: max response [9, 14]

O=C(c1ccncc1)N1CCC2(CC1)CCN(c1ccccc1)CC2
6.62%: max response [9, 15]
inactive: Potency [1] > 11.4 µM | activity change, negative = inhibition [2] -1.33% | Potency [3] | activity change, negative = inhibition [4] 12.8% | activity, negative = inhibition [5] -1.17% | Potency [6] > 46 µM | outcome [7] | Potency [8] | activity change, negative = inhibition [9] 2.16% | Potency [10]
0.126%: max response [9, 14]

COCC(=O)N1CCC2(CC1)CN(C(=O)Nc1cccc(C#N)c1)C2
8.59%: max response [9, 14]
11%: max response [9, 15]
inactive: Potency [1] > 11.4 µM | activity change, negative = inhibition [2] 12.3% | Potency [3] | activity change, negative = inhibition [4] 9.29% | activity, negative = inhibition [5] 11.7% | Potency [6] > 46 µM | outcome [7] | Potency [8] | activity change, negative = inhibition [9] 1.93% | Potency [10]

COCC(=O)N1CCC2(CC1)CN(C(=O)Nc1ccc(OC)cc1)C2
23%: max response [9, 14]
inactive: Potency [1] > 11.4 µM | activity change, negative = inhibition [2] -2.15% | Potency [3] | activity change, negative = inhibition [4] 21.1% | activity, negative = inhibition [5] 2.17% | Potency [6] > 46 µM | outcome [7] | Potency [8] | activity change, negative = inhibition [9] 3.11% | Potency [10]
29.3%: max response [9, 15]

COCC(=O)N1CCC2(CC1)CN(C(=O)Nc1cccc(F)c1)C2
17.5%: max response [9, 14]
inactive: Potency [1] > 11.4 µM | activity change, negative = inhibition [2] -27.6% | Potency [3] | activity change, negative = inhibition [4] 9.78% | activity, negative = inhibition [5] -2.66% | Potency [6] > 46 µM | outcome [7] | Potency [8] | activity change, negative = inhibition [9] 8.39% | Potency [10]
29%: max response [9, 15]

O=C(c1ccncc1)N1CCC2(CC1)CN(c1ncccn1)C2
active: Potency [3] 6.31 µM
22.4%: max response [9, 14]
23.6%: max response [9, 15]
inactive: Potency [1] > 11.4 µM | activity change, negative = inhibition [2] 7.49% | activity change, negative = inhibition [4] 6.22% | activity, negative = inhibition [5] -10.2% | Potency [6] > 46 µM | outcome [7] | Potency [8] | activity change, negative = inhibition [9] 0.437% | Potency [10]

COc1ccc(NC(=O)N2CC3(CCN(C(=O)c4cccn4C)CC3)C2)cc1
21.6%: max response [9, 15]
8.75%: max response [9, 14]
inactive: Potency [1] > 11.4 µM | activity change, negative = inhibition [2] -10.5% | Potency [3] | activity change, negative = inhibition [4] 14.9% | activity, negative = inhibition [5] -11.3% | Potency [6] > 46 µM | outcome [7] | Potency [8] | activity change, negative = inhibition [9] 6.73% | Potency [10]

O=C(c1csnn1)N1CCC2(CC1)CN(c1ccncc1)C2
4.32%: max response [9, 14]
active: Potency [11] 2.51 µM
5.47%: max response [9, 15]
inactive: Potency [1] > 11.4 µM | activity change, negative = inhibition [2] -12.4% | Potency [3] | activity change, negative = inhibition [4] -12.8% | activity, negative = inhibition [5] -7.18% | Potency [6] > 46 µM | outcome [7] | Potency [8] | activity change, negative = inhibition [9] 0.619% | Potency [10]

O=C(Nc1cccc(F)c1)N1CCC2(CCNCC2)CC1
17.4%: max response [9, 14]
23.2%: max response [9, 15]
inactive: Potency [1] > 11.4 µM | activity change, negative = inhibition [2] -5.25% | Potency [3] | activity change, negative = inhibition [4] -3.25% | activity, negative = inhibition [5] -4.9% | Potency [6] > 46 µM | outcome [7] | Potency [8] | activity change, negative = inhibition [9] 2.6% | Potency [10]

Source: PubChem BioAssay (NCATS)
